Hit rate of the full screen: of about 94,000 compounds, about 4,000 (4.3%) were called active. Inconclusive results (about 29%) are left out. Calls come from the whole dose curve; as a rule, active = well fitted inhibition curve with a large enough effect; inconclusive = small, poorly fitted or top-dose-only effect; inactive = no such curve, though single readings can be large or run the other way. Many of the other results were omitted from the sample, so actives are more common in it than they were.
Test: Cytotoxic Profiling in NIH 3T3 Cell Line of Diverse Libraries Using Quantitative High-Throughput Screening; note: nearly all actives have a fitted effect of over 55% in size
Details: NIH 3T3 viability, CellTiter-Glo ATP luminescence, 48-72 h; series mostly up to 96.7 µM; activity change, negative = cytotoxicity: at the top concentration
Procedure, shortened: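 Luminescent ATP readout (CellTiter-Glo, 10 min RT) after 48 or 72 hr compound exposure of NIH 3T3 cells seeded at 400 cells/well in 1536-well format; quantitative HTS.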
% is set by controls: 0 for no effect and ±100 for the full control effect; potency is the fitted concentration of half-maximal effect.

SMILES | outcome | activity change, negative = cytotoxicity | Potency
O=C(Cc1cccc(Cl)c1)N1CCC(c2nn(-c3ccc(Cl)cc3)c(=O)[nH]2)CC1 | – | – | 44.7 µM (active)
CN(C)C(=O)c1ccc2oc(-c3ccnc(Cl)c3)nc2c1 | – | – | 28.2 µM (active)
Cc1ccc(-n2nc3n(c2=O)CCN(C(=O)Cc2ccccn2)C3)cc1 | – | -2.45% (inactive) | –
Cc1noc(C)c1-c1cc2cc(CNC3CCOCC3)oc2c(NC2CCN(C)CC2)n1 | – | – | 39.8 µM (active)
CC(C)CN1C(=O)COC[C@@H]1[C@H](O)c1ccc(NC(=O)Cc2ccccc2)cc1 | – | -11.9% [at 138 µM] (inactive) | –
Cc1cccc(S(=O)(=O)N2CCC(n3cnnc3C(C)C)CC2)c1 | – | -17.6% (inactive) | –
Cc1noc(C)c1[S+](=O)([O-])N1CCCC2(CC(Cc3ccccc3)=NO2)C1 (configuration not stated) | inactive | – | –
Cc1nc(C)c(C(=O)N2CCN(C(=O)N(C)C)[C@@H]3CS(=O)(=O)C[C@@H]32)s1 | – | -15.2% (inactive) | –
O=C1CC(c2ccccc2)N(C(=O)CNC(=O)NCc2ccc(F)cc2)CCCCCN1 (configuration not stated) | – | -6.97% (inactive) | –
C=CCNC(=O)N[C@H]1C[C@@H](C(=O)N[C@H](Cc2c[nH]c3ccccc23)C(N)=O)N(C(=O)C=C(C)C)C1 | – | -1.24% (inactive) | –
COc1ccc(-n2nc(-c3ccccc3)n(CC(=O)N(C)CC(C)C)c2=O)cc1 | – | – | 79.4 µM (active)
CN1CCCCCCN(C(=O)C2CCC2)[C@H]2CCC[C@H]2C1=O | – | -7.21% (inactive) | –
Cc1noc2c(N3CCC(c4ccccc4)CC3)cc(-c3cccnc3)nc12 | – | -24.6% [at 138 µM] (inactive) | –
Cc1ccc2nc3n(c2c1)[C@@H](CNC(=O)c1ccc(C#N)cc1)COC3 | – | – | 89.1 µM (active)
O=C(Cc1ccccc1)Nc1ccc([C@@H](O)[C@H]2COCC(=O)N2)cc1 | – | 2.9% [at 138 µM] (inactive) | –
Cc1nc(-c2ccccc2OC2CN(C(=O)c3ccnn3C)C2)no1 | – | -10.8% (inactive) | –
Cc1nc2c(c(-c3ccc(Cl)cc3)n1)CCN([S+](=O)([O-])c1c(C)noc1C)CC2 | – | -12.1% (inactive) | –
CC(C)c1ccc(C(=O)N2C[C@@H]3CCCN4CCC[C@@H]([C@H]34)[C@H]2CCCC(=O)N2CCOCC2)cc1 | – | -9.71% (inactive) | –
CC1(c2ccccc2)N(Cc2ccccc2F)C(=O)OC12CCN(Cc1c[nH]c3ccccc13)CC2 (configuration not stated) | – | – | 17.8 µM (active)
COc1ccc(-c2noc(-c3nnn4c3COC(c3ccc(Cl)cc3)C4)n2)c(OC)c1 (configuration not stated) | – | -10% (inactive) | –
COc1ccccc1N1CCN(C(=O)CCc2conc2-c2ccccc2F)CC1 | – | -8.02% (inactive) | –
O=C(CCn1cncn1)N1CCc2[nH]nc(-c3cccc4ccccc34)c2C1 | – | -1.41% (inactive) | –
COCC(=O)NC[C@@H]1C=C(C)[C@H](CC(=O)Nc2ccccn2)C[C@H]1C(C)C | – | -17% [at 138 µM] (inactive) | –
CCn1cc(S(=O)(=O)N2CC[C@@H]3C(=O)NCCCCCCN(Cc4ccncc4)[C@@H]3C2)cn1 | – | -21.9% (inactive) | –
CN1CCCN(C(=O)c2ccccc2OC(F)(F)F)c2ccccc21 | inactive | – | –

SMILES | outcome | activity change, negative = cytotoxicity | Potency
COc1ccccc1-n1c(=O)c(C(=O)N2CCN([S+](=O)([O-])c3cccs3)CC2)nc2cccnc21 | – | 4.07% (inactive) | –
Cn1ncc(N2CCC(C(=O)NC3CCCC3)C2)cc1=O (configuration not stated) | – | -3.98% (inactive) | –
CN1C[C@@H](NC(=O)COc2ccccc2)C[C@H]1c1nc(-c2ccc3c(c2)OCO3)no1 | – | -28.1% [at 174 µM] (inactive) | –
O=[S+]([O-])(c1cccc(C(F)(F)F)c1)N1CCC2(CCN(CCc3ccccc3)c3ccccc3O2)CC1 | – | -24.8% (inactive) | –
COc1ccc(-c2[nH]nc3ncc(C(=O)Nc4ccccc4)nc23)c(C)c1 | – | – | 28.2 µM (active)
O=C1Nc2ccc(-c3ccsc3)cc2C(=O)N2CC[C@H](NS(=O)(=O)c3cccs3)[C@@H]12 | – | -25.8% (inactive) | –
COc1ccc(CN2C(=O)CO[C@H]3CN(Cc4cccnc4)C[C@H]32)cc1 | – | -16.6% [at 174 µM] (inactive) | –
CC(C)CCN1C(=O)CC[C@]2(C(=O)N3CCN(C)CC3)CCCC[C@@H]12 | – | -21.4% (inactive) | –
Cc1ccc(CN2CCC(C3CCN(S(C)(=O)=O)CC3)C2)nc1 (configuration not stated) | – | -8.33% (inactive) | –
O=C(c1ccc2cc[nH]c2c1)N1CCN(Cc2cnc[nH]2)CC(O)C1 (configuration not stated) | – | -0.94% (inactive) | –
C[S+](=O)([O-])N1CCC2(C1)N=C(c1ccccn1)C(=O)N2 (configuration not stated) | – | 3.04% [at 138 µM] (inactive) | –
Cc1nc(CCNC(=O)C2CCCN(c3nc(-c4ccccc4)nc4c3CCC4)C2)n[nH]1 (configuration not stated) | – | -19.5% (inactive) | –
Cc1cc(N2CCC(NC(=O)c3cccc(N(C)C)c3)C2=O)ccc1F (configuration not stated) | – | -13.1% (inactive) | –
CCOc1ccc(-c2noc(-c3ncn4c3COC(c3ccc(OC)cc3)C4)n2)cc1 (configuration not stated) | – | -16.5% (inactive) | –
CN1Cc2c(cc(N3CCOCC3)nc2-c2cccc(F)c2)C1=O | – | – | 8.91 µM (active)
O=C1NC[C@@H](CCC(=O)N2CCN(c3ccccn3)CC2)N2C[C@@H](NCc3ccccc3)C[C@@H]12 | – | 4.35% (inactive) | –
O=C(Cc1cccnc1)N1CCCC(c2nc(CCOCC3CCCC3)no2)C1 (configuration not stated) | – | -8.29% (inactive) | –
O=C(c1c[nH]c2ccccc12)N1CCC2(COc3ccncc3S(=O)(=O)N2)C1 (configuration not stated) | – | -4.03% (inactive) | –
Cn1ncc2c(C(=O)NCC(F)(F)F)cc(-c3ccccc3F)nc21 | – | -34.4% [at 138 µM] (inactive) | –
C=CCOc1cccc(-c2nnc(CCC(=O)NCc3ccccc3)c(=O)[nH]2)c1 | – | -25% (inactive) | –
NC(=O)c1cccc(-c2ncc3c(n2)OCCN(c2cccc(C(F)(F)F)c2)C3=O)c1 | – | – | 15.8 µM (active)
CCn1nccc1C(=O)N1CCCCCC1c1nc(C2CC2)no1 (configuration not stated) | – | -20.5% (inactive) | –
Cc1cc(=O)n(CC(=O)Nc2cccc(Cl)c2C)c(N2CCc3ccccc3C2)n1 | inactive | – | –
CN(C)C[C@@H]1CN(S(C)(=O)=O)C[C@H]1NC(=O)c1cccc(F)c1 | – | 1.85% (inactive) | –
Cc1nc(-c2c3n(c(=O)n(CC(=O)Nc4ccccc4C)c2=O)CCCCC3)no1 | – | -7.9% (inactive) | –

SMILES | outcome | activity change, negative = cytotoxicity | Potency
N[C@H]1CCN2C(=O)c3cc(-c4ccc(F)cc4F)ccc3NC(=O)[C@H]12 | – | – | 112 µM (active)
CCCNc1cc(N2CCC(CCC(=O)Nc3ccc(C)cc3)CC2)ncn1 | – | -17.3% (inactive) | –
CN1CC(=O)N(C2CCCNCC2)Cc2c1ncnc2N1CCCC(F)C1 (configuration not stated) | – | -4.05% (inactive) | –
COCCNC(=O)C(C)[C@@H]1CC[C@@]2(C)CC[C@H](NC(=O)c3ccccc3)[C@@H](C)[C@@H]2[C@H]1O (some centres not stated) | – | -1.63% [at 138 µM] (inactive) | –
O=C(NCC1CC1)c1nc2c(o1)CCN(CCc1ccccc1)CC2 | – | -20.5% [at 138 µM] (inactive) | –
Cc1cnc(-c2cccnc2)n1C1CCN(S(=O)(=O)c2cccc(F)c2)CC1 | – | -7.18% (inactive) | –
CCn1ccc(C(=O)NCC2CCCCC(=O)N2)n1 (configuration not stated) | – | -4.36% (inactive) | –
O=C(O)CCn1ncc2cc(OC3CCN(C(=O)C4CCCC4)CC3)ccc21 | – | – | 44.7 µM (active)
Cc1cc(N2CCC3(CC2)CC(c2ccccc2)C(=O)N3C)ncn1 (configuration not stated) | – | – | 79.4 µM (active)
O=C(Cn1nc(-c2ccco2)ccc1=O)NC1CCCc2c1[nH]c1c(Cl)cccc21 (configuration not stated) | inactive | – | –
O=C(C1CC1)N1CCn2c(nn(-c3ccc(F)cc3)c2=O)C1 | – | -29.2% [at 138 µM] (inactive) | –
CC1=C[C@@H](CN2CCC(O)CC2)[C@H](C(C)C)C[C@H]1Cc1nnc(-c2ccccc2F)o1 | – | – | 112 µM (active)
CCn1nc(C)cc1C(=O)N[C@H]1[C@H](O)[C@H](O)C[C@@H]1c1cccnc1 | inactive | – | –
CCN1CCN(C(=O)C2CCCCN2Cc2ccc(-c3cc(F)ccc3OC)cc2)CC1 (configuration not stated) | – | – | 35.5 µM (active)
N#Cc1ccc(CN2CCC3(COc4ncccc4[S+](=O)([O-])N3)C2)cc1 (configuration not stated) | – | -19.9% (inactive) | –
O=C(C1CCCC1)N1Cc2ccccc2CC2(CCCCN2CC2CCNCC2)C1 (configuration not stated) | – | – | 17.8 µM (active)
CCC(=O)N1Cc2ccccc2CC2(CCN(Cc3ccc(OC)cc3)C2)C1 (configuration not stated) | – | -13.7% (inactive) | –
Cc1oc(-c2cc(F)ccc2F)nc1CN1CCN(c2ccccc2)CC1C (configuration not stated) | – | -9.27% (inactive) | –
CNC(=O)c1cc(C2CC2)nc2onc(C3CCN(C(=O)Cc4ccc(OC)cc4)CC3)c12 | – | -23.1% (inactive) | –
CC(=O)N[C@@H]1CN(Cc2cn[nH]c2-c2ccc(F)cc2)C[C@H]1CO | – | -7.37% (inactive) | –
O=C1CO[C@H]2CN(C3CCC3)C[C@H]2N1Cc1ccc(OC(F)(F)F)cc1 | – | – | 89.1 µM (active)
O=C([C@H]1C[C@@H](F)CN1S(=O)(=O)c1ccc(F)c(Cl)c1)N1CCOCC1 | – | -0.937% (inactive) | –
COc1ccccc1CN1CC[C@@H](CO)N(C)c2ncccc2C1 | – | – | 35.5 µM (active)
COc1ccccc1-c1cc(C(=O)NCc2ccccn2)nn2cnnc12 | inactive | – | –
O=C(c1cc2ccccc2o1)N1CCC2(CNS(=O)(=O)c3cnccc3O2)C1 (configuration not stated) | inactive | – | –

SMILES | outcome | activity change, negative = cytotoxicity | Potency
CS(=O)(=O)N1C[C@H]2CCN(C(=O)c3ccc(=O)[nH]c3)C[C@H]21 | – | -12.6% (inactive) | –
O=C1CC(c2ccccc2)N(C(=O)CNC(=O)C2CCC2)CCCCCN1 (configuration not stated) | – | -5.49% (inactive) | –
CC1(C(=O)NCc2ccc3c(c2)OCO3)CCc2cnc(NCc3ccccc3)nc21 (configuration not stated) | – | – | 3.16 µM (active)
O=C(c1ccccc1Cl)N1CC2(Cc3ccccc3NC2=O)C1 | inactive | – | –
CCc1nnc([C@@H]2CC(F)(F)CN2C(=O)c2cc(C)oc2C)o1 | – | -7.09% (inactive) | –
O=C1NC2(Cc3ccccc31)CN([S+](=O)([O-])c1cccc(C(F)(F)F)c1)C2 | – | -11.6% (inactive) | –
COc1ccccc1Nc1ccnc(N2CCC(NC(=O)NC(C)C)CC2)n1 | – | -11.6% (inactive) | –
CN1[C@@H](CCC(=O)N2CCCC2)CNC(=O)[C@@H]2[C@H]1CCN2Cc1ccc(S(C)(=O)=O)cc1 | – | 3.65% (inactive) | –
COCCNc1ncc(C(=O)O)c(C)n1 | – | -8.62% (inactive) | –
CC(C)N1CC2(C1)C(=O)N(CCCN1CCCC1=O)C(=O)[C@@H]1C[C@@H](O)CN12 | – | 0.0127% [at 174 µM] (inactive) | –
Cc1noc([C@H]2CCN(Cc3ccccc3F)C[C@H]2NC(=O)C2CC2)n1 | inactive | – | –
COc1ccc(C2Cn3nnc(-c4noc(-c5sccc5C)n4)c3CO2)cc1 (configuration not stated) | – | 0.859% (inactive) | –
CC(C)CNC(=O)N1CCCC(c2nc(C(C)C)no2)CCNC(=O)CC1 (configuration not stated) | – | -8.55% (inactive) | –
O=C1C(N2CCN(S(=O)(=O)c3ccccc3)CC2)CCN1CCc1ccccc1 (configuration not stated) | – | -29.8% (inactive) | –
N#Cc1cccc(CN2CCc3nc(N4CCc5ccccc5C4)[nH]c(=O)c3CC2)c1 | – | -0.249% (inactive) | –
CC(C)c1ccccc1NC(=O)Cn1cccc1-c1nc(-c2ccccc2)no1 | – | 0.152% (inactive) | –
COc1ccc(CC(=O)Nc2cc(-c3cccnc3)nn2-c2ccccc2)cc1 | – | -35.3% (inactive) | –
COc1ccccc1C(=O)N1CCCN(c2ccc3nnc(C)n3n2)CC1 | – | 0.238% (inactive) | –
O=C(CCCc1ccccc1)Nc1ccnn1C1CCN(C(=O)CCn2cncn2)CC1 | – | -8.17% (inactive) | –
CC(C)CNC(=O)C1CCCN(c2nccc(Nc3ccccc3F)n2)C1 (configuration not stated) | – | – | 44.7 µM (active)
CN1C[C@@H](NC(=O)c2ccccc2)C[C@H]1c1nc(-c2ccccc2)no1 | – | -17.1% [at 174 µM] (inactive) | –
Fc1ccc(CN2CC[C@H](c3nnc(-c4ccccc4F)o3)C2)cc1 | – | -21.5% [at 138 µM] (inactive) | –
